In the library only some 2.5% were active in any assay of this set; here they are far more common.
Cruzain Triton = cruzain (T. cruzi) inhibition with detergent; AID 1478; purified cruzain, Z-FR-AMC fluorescence, 0.01% Triton; Potency, µM, usual class: inhibitors; hit rate 0.43% among 200,000; P25779; further: nearly all actives have a fitted effect of over 40% in size
Target sequence (P25779 123-467 limits assumed): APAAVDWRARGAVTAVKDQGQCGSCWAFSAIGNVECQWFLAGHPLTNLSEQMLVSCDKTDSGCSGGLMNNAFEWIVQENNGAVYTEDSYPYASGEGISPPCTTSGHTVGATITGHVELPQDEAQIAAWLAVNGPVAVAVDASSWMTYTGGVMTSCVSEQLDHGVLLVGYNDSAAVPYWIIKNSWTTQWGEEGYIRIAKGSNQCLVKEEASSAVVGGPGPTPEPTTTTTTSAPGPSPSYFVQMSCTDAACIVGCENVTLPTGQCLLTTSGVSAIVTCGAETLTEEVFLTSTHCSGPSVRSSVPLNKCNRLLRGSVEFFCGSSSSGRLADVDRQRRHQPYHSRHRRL
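Cruzain (1.5 nM) preincubated 15 min at RT with compound in 100 mM sodium acetate pH 5.5, 5 mM DTT, 0.01% Triton X-100. Reaction started with 2 uM Z-FR-AMC; AMC fluorescence (ex 360/em 450 nm) change over 60 s gave rate.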
Cruzain noTriton = inhibitors of Trypanosoma cruzi cruzain without detergent. hit rate 2.3% among 200,000. purified cruzain, Z-FR-AMC fluorescence, no detergent. AID 1476. Potency, µM, hits mostly inhibitors. P25779; further: nearly all actives have a fitted effect of over 40% in size
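Detergent-free condition (0.00005% Triton X-100) in acetate buffer pH 5.5 with DTT. 1.5 nM enzyme and compound were pre-mixed 15 min, then 2 uM Z-FR-AMC substrate added; reaction progress from fluorescence change between first and third reads (60 s).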
Numbers stand for hits; - = inactive; ? = inconclusive. The call rests on the fitted dose curve; in most records, active means well fitted curve in the direction sought with a large enough effect; inconclusive means small, poorly fitted or top-dose-only effect, or another doubt; inactive means no such curve, though single readings can be large; an effect the other way counts as inactive or inconclusive.

SMILES | Cruzain Triton | Cruzain noTriton
COc1ccc(Cl)cc1NC(=O)CN(c1cc(C)cc(C)c1)S(=O)(=O)c1c(C)n[nH]c1C | - | ?
CCCCOc1ccc(C2=NC(c3ccccc3)=Nc3ccc(OC)cc3N2)cc1 | - | -
CCc1ccccc1N(CC)C(=O)c1cc2c(s1)-c1ccccc1OC2 | - | -
COc1ccccc1OCC(=O)Nc1cc(-c2ccc(C)cc2)no1 | - | -
N#C/C(C(=O)NCCc1ccccc1)=C1/N=C(NC(=O)c2cccs2)c2ccccc21 | - | 4µM
c1ccc(-c2ccc(-c3csnn3)cc2)cc1 | - | 20µM
CCOC(=O)c1c(C)sc(-c2c(-c3ccc4c(c3)OCCO4)[nH]c3c2c(=O)n(C)c(=O)n3C)c1O | - | ?
CCN(CC)S(=O)(=O)c1ccc2c(c1)N(CC(=O)Nc1ccccc1F)C(=O)C1CCCN21 (configuration not stated) | - | ?
Cc1cc(Nc2ccc(Br)cc2)n2nc(-c3ccccc3C)nc2n1 | - | -
CC(C)Oc1ccc(CNC(=O)c2ccc(CS(=O)Cc3ccccc3Cl)o2)cc1 (configuration not stated) | - | -
COC(=O)c1cc(OC)c(OC)cc1NC(=O)CN1C(=O)c2ccccc2C1=O | - | ?
COc1ccc(C)cc1NC(=O)c1ccc2c(c1)nnn2C1CCCC1 | - | -
Clc1ccc(Oc2ncnc3oc(-c4ccccc4)cc23)cc1 | - | 20µM
Oc1ccc(CN2CCCc3ccccc32)c2cccnc12 | - | 25.1µM
OC[C@@H]1[C@@H](c2ccccc2)C(c2ccccc2)=NN1c1ccccc1 | - | 28µM
O=S(=O)(NCc1ccccc1)c1ccc(S(=O)(=O)N2CCCCC2)cc1 | - | ?
CC(C)CSc1nnc2c(n1)[nH]c1ccccc12 | - | -
CCN(CC)S(=O)(=O)c1ccc(Cl)c(NC(=O)COC(=O)c2cc(-c3ccccc3Cl)nc3ccccc23)c1 | - | 10µM
COC(=O)c1ccc(COC(=O)c2ccc(CS(=O)(=O)c3ccc(C)cc3)cc2)cc1 | - | 25µM
Cc1ccc(C(=O)COC(=O)C2CC(=O)N(c3nc(-c4ccccc4)cs3)C2)cc1C (configuration not stated) | - | 32µM
Cc1ccn2c(Nc3ccccc3)c(-c3c[nH]c4ccccc34)nc2c1 | - | 13µM
O=C(Nc1cc(C(F)(F)F)ccc1Cl)c1noc2c1CCCCC2 | - | -
COc1cccc(/C=N/NC(N)=S)c1OS(=O)(=O)c1ccccc1 | 14µM | 5µM
COc1ccc(NC(=O)c2cc(-c3ccccc3OC)on2)cc1 | - | -
c1ccc(-n2nnnc2-n2cnc3ccccc32)cc1 | - | -
SMILES | Cruzain Triton | Cruzain noTriton
CNc1ncc(C(=O)c2ccc(Cl)c(Cl)c2)s1 | - | -
COc1ccccc1Nc1nn2c(=O)c3ccc(C(=O)NCc4ccc(F)cc4)cc3nc2s1 | - | -
COC(=O)c1ccc2c(=O)n(CCCCCC(=O)NCCc3ccc(Cl)cc3)c(=O)[nH]c2c1 | - | -
Cc1ccc(-c2nc3ccccc3o2)cc1NC(=S)NC(=O)c1cc2ccccc2o1 | - | 6.3µM
COc1ccc(Nc2oc(-c3ccc(COc4cccc(C)c4)o3)nc2C#N)cc1 | - | 16µM
CCOC(=O)c1c(-c2cccc([N+](=O)[O-])c2)csc1NC(=O)CCCOc1ccccc1OC | - | -
CCN(CC)c1ccc(S(=O)(=O)Nc2cc(Cl)ccc2Cl)cc1NC(=S)NC(=O)C1CCCC1 | - | 32µM
O=C(COC(=O)CCC1CCCC1)Nc1nc2c(F)c(F)c(F)cc2s1 | - | 10µM
CCCCSc1nnc2c(n1)[nH]c1ccccc12 | - | 25.1µM
COC(=O)c1ccc(NC(=O)CCn2cnnn2)cc1 | - | -
O=C(NCCc1ccccc1Cl)c1ccc2c(c1)nc1n2CCCCC1 | - | -
COc1cc(Cl)c(C)cc1NC(=O)CN1c2ccccc2S(=O)(=O)c2ccccc21 | - | 25.1µM
CCCCc1nc(N)c(C#N)c(-c2ccco2)c1CCC | 25µM | 20µM
O=S(=O)(NCCS(=O)(=O)N1CCN(c2ccccc2)CC1)c1ccc(Br)cc1 | - | -
Fc1ccc(-c2ccc(CNCCSc3nnnn3-c3ccccc3)o2)cc1 | - | -
COc1ccc(S(=O)(=O)c2cn(CC(=O)Nc3ccccc3)c3ccc(Cl)cc3c2=O)cc1 | - | -

High-throughput results: PubChem BioAssay, National Center for Advancing Translational Sciences (NCATS)
